Source: PubChem BioAssay (National Center for Advancing Translational Sciences (NCATS))
This is a sample that favours compounds with a hit; in the whole collection about 14% have one here.
Sm TGR inh – S. mansoni TGR enzyme inhibition. Q962Y6. purified TGR, DTNB reduction, TNB absorbance 405 nm. Potency, µM (doses to about 114 µM), for inactives: top-dose activity change, negative = inhibition, actives largely listed as inhibitors. 360,000 compounds, 3% hits. AID 485364; further: potency means the concentration at half of the fitted maximal effect; nearly all actives have a fitted effect of over 60% in size
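TGR 20 nM + NADPH 100 uM (dispensed conc.), cpd preinc 15 min RT; start with NADPH (500 uM addition) then DTNB (15 mM addition). Kinetic TNB absorbance, 405 nm filter. Four-parameter Hill fit across titration.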
HCMV antiviral – blocks human cytomegalovirus replication; HFF cells, HCMV-luciferase reporter, 72 h; active compounds read low; activity change, negative = inhibition, % at 57.5 µM; 410,000 compounds, 4.5% hits; in the data active means activity change below about -60%; inconclusive means no clear call, values can overlap the other calls; inactive means above about -39%
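Inhibition of viral replication was scored as loss of reporter luminescence in HFFs infected with HCMV-luciferase (MOI 1 PFU/cell) for 72 h; compounds tested at 2 doses, normalized to buffer and Salinomycin controls.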
Pf growth 96h – inhibits malaria parasite growth, 96 h. 320,000 compounds, 6.9% hits. Potency, µM (doses to about 28.7 µM), without a hit: top-dose activity change, negative = inhibition, actives largely listed as inhibitors. P. falciparum luciferase reporter growth, 96 h; further: potency means the concentration at half of the fitted maximal effect
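Cell-based qHTS: luciferase-tagged P. falciparum in erythrocytes (2% hematocrit, 0.05% parasitemia final) incubated with compounds for 96 hours, 37 C, 5% CO2; luciferase detection reagent then added and luminescence measured.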
FBPA Giardia inh – inhibitors of Giardia lamblia fructose-1,6-bisphosphate aldolase | A8B2U2 | purified Giardia FBPA | Potency, µM (doses to about 59.6 µM), for inactives: at the top dose activity, negative = inhibition, hits mostly inhibitors | 290,000 compounds, 0.71% hits | AID 2451; further: potency means the concentration at half of the fitted maximal effect; nearly all actives have a fitted effect of over 55% in size
Target sequence (A8B2U2 whole entry, looked up): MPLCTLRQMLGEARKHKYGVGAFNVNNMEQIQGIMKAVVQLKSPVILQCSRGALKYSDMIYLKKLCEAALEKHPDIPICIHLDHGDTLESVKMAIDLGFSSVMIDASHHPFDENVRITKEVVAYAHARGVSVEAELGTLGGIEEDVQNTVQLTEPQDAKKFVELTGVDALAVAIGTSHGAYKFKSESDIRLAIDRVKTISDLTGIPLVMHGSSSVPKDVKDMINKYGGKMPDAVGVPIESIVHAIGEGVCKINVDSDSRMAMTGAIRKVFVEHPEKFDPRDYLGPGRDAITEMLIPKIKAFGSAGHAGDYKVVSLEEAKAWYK
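40 nM FBPA preincubated 10 min at RT with compound (up to 57.5 uM final), then substrate plus GAPDH/TPI/NAD/arsenate coupling and diaphorase/resazurin added. Fluorescence read after 20 min at RT, 525/598 nm.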
Pf growth 48h – inhibits P. falciparum growth in the first generation, 48 h | P. falciparum luciferase growth in erythrocytes, 48 h | Potency, µM (doses to about 28.7 µM), without a hit: top-dose activity change, negative = inhibition, actives largely listed as inhibitors | 310,000 compounds, 5.9% hits | AID 504832; further: potency means the concentration at half of the fitted maximal effect
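Luminescence readout; reporter = integrated firefly luciferase in P. falciparum. RBC culture at 2% hematocrit, 0.1% parasitemia final, 37 C/5% CO2; decreased signal taken as growth inhibition.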
Numbers without * were called inactive; i = inactive; ? = inconclusive; / = not tested or not shown; [ ] = dose if it differs, or a comment. Unless noted, the call rests on the fitted dose curve; in most records, active means well fitted curve in the direction sought with a large enough effect; inconclusive means small, poorly fitted or top-dose-only effect, or another doubt; inactive means no such curve, though single readings can be large; an effect the other way counts as inactive or inconclusive. On the % scale 0 is the no-effect control and ±100 the full control effect.

SMILES	Sm TGR inh	HCMV antiviral	Pf growth 96h	FBPA Giardia inh	Pf growth 48h
COc1ccc(C(=O)N(CC2CCCO2)C(C(=O)NC2CCCC2)c2ccc(Cl)cc2)cc1OC (centres undefined)	4%	-7	6.6µM*	-2%	12µM*
COC(=O)c1ccc([C@@H]2C[C@H]3CN(Cc4cccnc4)C(=O)[C@]34CCCN24)cc1	?	-28	10µM*	-4%	?
O=c1c(CCc2ccccc2)nc2cnc(Oc3ccccc3)nc2n1C[C@H]1CCCO1	/	/	/	-1%	/
Clc1ccc2c(c1)-c1nnc(Br)n1-c1ccccc1S2	-3%	-17	?	-4%	10µM*
Cc1[nH]c2ccc(O)cc2c1CCN	40µM*	-5	26%	3.5µM*	-23%
O=C(N/N=C/c1ccco1)c1cccc(N2Cc3ccccc3C2)c1	3.5µM*	-25	68%	-21%	-15%
CC(Oc1ccccc1)C(=O)NC1CCCCCCC1 (centres undefined)	3%	-10	35%	/	-4%
CCOC(=O)c1ccc(NC(=O)Cn2ncc(Cl)c(Cl)c2=O)cc1	18µM*	-100*	-17%	-1%	?
COc1ccc(N2CCSC2C(=O)NN)cc1 (centres undefined)	-1%	-33	9.3µM*	-1%	27%
O=c1cc(N2CCc3ccccc3C2)[nH]c(=O)n1-c1ccc(Br)cc1	1%	-18	7.4µM*	3%	21%
CCOC(=O)c1csc(NC(=O)c2ccc(S(=O)(=O)N(C)C)cc2)n1	-28%	-63*	-26%	2%	-4%
CS(=O)(=O)N(CC(=O)NCc1ccco1)c1ccccc1Cl	40µM*	17	/	0%	11%
CCCN1CCC(CCOc2ccccc2)(C(=O)OCC)CC1	2%	4	?	-4%	3%
C/C=C\C(=O)Nc1cccc(C2=NOC3(C2)C[C@H](C(N)=O)N(C(=O)/C=C/CC)C3)c1 (some centres undefined)	-16%	?	41%	-3%	40%
CCOC(=O)c1csc(NC(=O)c2ccc(OCC)cc2)n1	7%	-61*	468%	0%	i
O=C(Nc1ccccc1NC(=O)c1ccccc1Cl)c1ccccc1Cl	-28%	-24	15µM*	-1%	?
COc1cc(Cl)c(C)cc1NC(=O)CC(c1ccc(F)cc1)N1Cc2ccccc2C1=O (centres undefined)	2%	10	/	/	/
COc1ccccc1/C=N\Nc1ccccc1[N+](=O)[O-]	6%	-11	33%	0%	167%
CCc1noc(C)c1C(=O)N1CCSC1=Nc1cccc(Cl)c1C	2%	-82*	2.9µM*	/	?
Cc1ccc(OCCCCN2CCC(C)CC2)c(Br)c1	-19%	-67*	-9%	-24%	?
c1ccc(Nc2nnc(SCc3cccc4ccccc34)s2)cc1	0%	-32	8.3µM*	0%	/
COc1ccccc1NS(=O)(=O)c1cc(NC(=O)C2CC2)ccc1N1CCOCC1	47%	/	12µM*	?	?
Cc1cccc(C)c1-n1nnnc1C(c1cc2ccccc2o1)N1CCN(C/C=C/c2ccccc2)CC1 (centres undefined)	/	-62*	/	/	/
Cc1cn([C@H]2C[C@H](O)[C@@H](CCC(=O)NC(c3ccccc3)c3ccccc3)O2)c(=O)[nH]c1=O	/	-9	/	/	/
Cc1cc(C)c(-c2csc(NC(=O)C3=NN(c4ccccc4)C(=O)CC3)n2)c(C)c1	-7%	-25	9.3µM*	-10%	?
SMILES	Sm TGR inh	HCMV antiviral	Pf growth 96h	FBPA Giardia inh	Pf growth 48h
O=C(c1cccc(Cl)c1)N1CCC(N2CCC(C(=O)N3CCCC3)CC2)CC1	1%	?	15µM*	-8%	?
Cc1ccc(-n2c(C)cc(C(=O)OCC(=O)N(CC(C)C)C3CCS(=O)(=O)C3)c2C)cc1 (centres undefined)	14%	35	58%	6%	-91%
Cc1ccc(CNC(=O)C(=O)NCC(c2ccco2)S(=O)(=O)c2ccc(C)cc2)cc1 (centres undefined)	-23%	34	/	/	/
Nc1sc2c(c1C(=O)NCCc1ccccc1)CCC2	/	1	-11%	-24%	13µM*
COc1ccc(C(=O)N/N=C\c2coc3ccc(C)cc3c2=O)cc1	-1%	-27	-13%	-2%	-10%
O=C(O)/C=C/C(=O)N1N=C(c2ccco2)CC1c1ccco1 (centres undefined)	?	12	0%	-1%	6%
COC(=O)C/C=C/[C@@H](C)[C@H](NC(=O)OCC(Cl)(Cl)Cl)c1cccc(OC)c1	/	/	/	0%	/
CC(NCCN(C)C)C(=O)C12CC3CC(CC(C3)C1)C2 (centres undefined)	-8%	31	5.9µM*	-17%	?
Cc1cc(C)c2sc(N(CCCN(C)C)C(=O)c3ccc(S(=O)(=O)N4CCc5ccccc5C4)cc3)nc2c1	-10%	/	?	/	?
CCc1nc(Nc2ccccc2F)c2oc3ccccc3c2n1	5%	-29	?	-24%	-2%
COc1ccc(-c2noc(CCC(=O)N3CCN(c4ccccc4Br)CC3)n2)cc1	/	-5	/	/	/
COc1ccccc1CNC(=O)C1CCCN(c2nnc(C)c3c(C)n(-c4ccccc4)nc23)C1 (centres undefined)	5%	-11	/	/	/
O=C(O)c1cccc(NCc2ccncc2)c1	-4%	-61*	-17%	0%	/
CCCCn1c(SCC(=O)Nc2cc(C(F)(F)F)cc(C(F)(F)F)c2)nnc1C(CC)N(C)C (centres undefined)	-3%	-88*	?	0%	?
O=C(NCCCN1CCCC1)c1ccc(CS(=O)(=O)c2ccc(Cl)cc2)o1	-17%	-34	?	/	7%
O=C(Nc1nc(-c2ccccn2)cs1)c1ccc(S(=O)(=O)N2CCCCC2)cc1	-16%	/	2.3µM*	-23%	3.3µM*
CCOC(=O)N1CCC(N2CCCC(CO)(Cc3cccc(OC)c3)C2)CC1 (centres undefined)	-16%[57.1 µM]	14	3.3µM*	3%	?
c1csc(CNc2nc(-c3cccs3)nc3ccccc23)c1	0%	-61*	?	-2%	-26%
